{"source": "paper PMC10812921", "about": "“Transcriptional Coactivator BOB1 (OBF1, OCA-B) Modulates the Specificity of DNA Recognition by the POU-Domain Factors OCT1 and OCT2 in a Monomeric Configuration”", "key": {"[1]": {"target": "POU1 (OCT1 POU domain) (human, UniProt P14859 260-458)", "sequence (P14859 260-458)": "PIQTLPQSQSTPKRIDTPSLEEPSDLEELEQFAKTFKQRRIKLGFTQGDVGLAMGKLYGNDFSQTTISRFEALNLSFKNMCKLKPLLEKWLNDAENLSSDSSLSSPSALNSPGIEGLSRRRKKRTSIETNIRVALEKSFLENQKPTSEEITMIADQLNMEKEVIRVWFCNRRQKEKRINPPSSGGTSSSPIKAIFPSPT", "assay": "EMSA-SELEX-seq; no BOB1; 20 mM Tris-HCl pH 7.6, 140 mM NaCl, 10% glycerol, 0.5 mM EDTA, 0.05% Triton X-100, 0.1 mg/mL BSA, 0.1 mg/mL poly(dI-dC), 5 mM DTT, room temperature, 20 min; high values mean tight binding", "conditions": "protein: recombinant; dsDNA, one strand shown", "method_in_brief": "(§1)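 After expression in E. coli BL21, tagged POU-domain proteins were purified under denaturing conditions and then renatured. Each binding reaction held 30 ng protein and 300 ng of a PCR-amplified double-stranded random 35-nt library in 20 μL Tris–HCl pH 7.6 binding buffer, with or without 28 ng coactivator protein, for 20 min at RT. Bands holding complexes were cut from native 6% PAGE, eluted and PCR-amplified across four rounds, and the output was Illumina-sequenced. The value given for binding preference is the share, in percent, of sequenced 8-mers fitting a motif pattern.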"}, "[2]": {"target": "T1, POU2 (OCT2 POU domain) (human, UniProt P09086 175-386)", "T1 sequence": "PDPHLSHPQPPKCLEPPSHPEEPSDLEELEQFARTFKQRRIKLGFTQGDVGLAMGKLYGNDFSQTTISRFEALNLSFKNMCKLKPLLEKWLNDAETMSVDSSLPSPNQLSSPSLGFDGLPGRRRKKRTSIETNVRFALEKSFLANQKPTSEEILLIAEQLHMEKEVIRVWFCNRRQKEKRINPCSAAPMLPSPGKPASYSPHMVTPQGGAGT", "assay": "EMSA-SELEX-seq; no BOB1; 20 mM Tris-HCl pH 7.6, 140 mM NaCl, 10% glycerol, 0.5 mM EDTA, 0.05% Triton X-100, 0.1 mg/mL BSA, 0.1 mg/mL poly(dI-dC), 5 mM DTT, room temperature, 20 min; high values mean tight binding", "conditions": "protein: recombinant; dsDNA, one strand shown", "method_in_brief": "as §1"}, "[3]": {"target": "POU1 (OCT1 POU domain);BOB1 (OBF1, OCA-B) (human;human, UniProt P14859;Q16633 260-458;1-256, |)", "assay": "EMSA-SELEX-seq; with BOB1 (ternary complex band); 20 mM Tris-HCl pH 7.6, 140 mM NaCl, 10% glycerol, 0.5 mM EDTA, 0.05% Triton X-100, 0.1 mg/mL BSA, 0.1 mg/mL poly(dI-dC), 5 mM DTT, room temperature, 20 min; high values mean tight binding", "conditions": "protein: recombinant;recombinant; copies: 1;1; dsDNA, one strand shown", "method_in_brief": "as §1"}, "[4]": {"target": "T2, POU2 (OCT2 POU domain);BOB1 (OBF1, OCA-B) (human;human, UniProt P09086;Q16633 175-386;1-256, |)", "T2 sequence 1": "T1 sequence", "T2 sequence 2": "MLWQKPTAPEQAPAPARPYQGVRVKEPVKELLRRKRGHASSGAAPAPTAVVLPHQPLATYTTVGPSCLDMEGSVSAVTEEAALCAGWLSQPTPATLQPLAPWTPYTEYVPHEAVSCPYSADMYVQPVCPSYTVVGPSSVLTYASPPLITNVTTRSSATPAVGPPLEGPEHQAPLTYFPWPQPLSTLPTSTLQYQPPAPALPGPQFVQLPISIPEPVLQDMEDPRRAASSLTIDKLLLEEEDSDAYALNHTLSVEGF", "assay": "EMSA-SELEX-seq; with BOB1 (ternary complex band); 20 mM Tris-HCl pH 7.6, 140 mM NaCl, 10% glycerol, 0.5 mM EDTA, 0.05% Triton X-100, 0.1 mg/mL BSA, 0.1 mg/mL poly(dI-dC), 5 mM DTT, room temperature, 20 min; high values mean tight binding", "conditions": "protein: recombinant;recombinant; copies: 1;1; dsDNA, one strand shown", "method_in_brief": "as §1"}}}
{"sequence": "AGGTTAAC", "values": [{"measurement": "binding signal", "setting": "[1]", "result": "0.032 % of ANNNNAAN 8-mers"}, {"measurement": "binding signal", "setting": "[2]", "result": "0.0293 % of ANNNNAAN 8-mers"}, {"measurement": "binding signal", "setting": "[3]", "result": "0.0324 % of ANNNNAAN 8-mers"}, {"measurement": "binding signal", "setting": "[4]", "result": "0.0338 % of ANNNNAAN 8-mers"}]}
{"sequence": "ATGGAAAT", "values": [{"measurement": "binding signal", "setting": "[1]", "result": "0.943 % of ANNNNAAN 8-mers"}, {"measurement": "binding signal", "setting": "[2]", "result": "0.723 % of ANNNNAAN 8-mers"}, {"measurement": "binding signal", "setting": "[3]", "result": "0.958 % of ANNNNAAN 8-mers"}, {"measurement": "binding signal", "setting": "[4]", "result": "0.982 % of ANNNNAAN 8-mers"}]}
{"sequence": "AGTACAAC", "values": [{"measurement": "binding signal", "setting": "[1]", "result": "0.0164 % of ANNNNAAN 8-mers"}, {"measurement": "binding signal", "setting": "[2]", "result": "0.0173 % of ANNNNAAN 8-mers"}, {"measurement": "binding signal", "setting": "[3]", "result": "0.0152 % of ANNNNAAN 8-mers"}, {"measurement": "binding signal", "setting": "[4]", "result": "0.0413 % of ANNNNAAN 8-mers"}]}
{"sequence": "ACGTGAAA", "values": [{"measurement": "binding signal", "setting": "[1]", "result": "0.0374 % of ANNNNAAN 8-mers"}, {"measurement": "binding signal", "setting": "[2]", "result": "0.0386 % of ANNNNAAN 8-mers"}, {"measurement": "binding signal", "setting": "[3]", "result": "0.0386 % of ANNNNAAN 8-mers"}, {"measurement": "binding signal", "setting": "[4]", "result": "0.0297 % of ANNNNAAN 8-mers"}]}
{"sequence": "ACGCTAAC", "values": [{"measurement": "binding signal", "setting": "[1]", "result": "0.0118 % of ANNNNAAN 8-mers"}, {"measurement": "binding signal", "setting": "[2]", "result": "0.0121 % of ANNNNAAN 8-mers"}, {"measurement": "binding signal", "setting": "[3]", "result": "0.0133 % of ANNNNAAN 8-mers"}, {"measurement": "binding signal", "setting": "[4]", "result": "0.0157 % of ANNNNAAN 8-mers"}]}
{"sequence": "AATCGAAG", "values": [{"measurement": "binding signal", "setting": "[1]", "result": "0.0408 % of ANNNNAAN 8-mers"}, {"measurement": "binding signal", "setting": "[2]", "result": "0.0547 % of ANNNNAAN 8-mers"}, {"measurement": "binding signal", "setting": "[3]", "result": "0.0531 % of ANNNNAAN 8-mers"}, {"measurement": "binding signal", "setting": "[4]", "result": "0.0495 % of ANNNNAAN 8-mers"}]}
{"sequence": "ATGCCAAA", "values": [{"measurement": "binding signal", "setting": "[1]", "result": "0.0458 % of ANNNNAAN 8-mers"}, {"measurement": "binding signal", "setting": "[2]", "result": "0.0501 % of ANNNNAAN 8-mers"}, {"measurement": "binding signal", "setting": "[3]", "result": "0.0464 % of ANNNNAAN 8-mers"}, {"measurement": "binding signal", "setting": "[4]", "result": "0.0438 % of ANNNNAAN 8-mers"}]}
{"sequence": "AGGTTAAA", "values": [{"measurement": "binding signal", "setting": "[1]", "result": "0.0545 % of ANNNNAAN 8-mers"}, {"measurement": "binding signal", "setting": "[2]", "result": "0.0731 % of ANNNNAAN 8-mers"}, {"measurement": "binding signal", "setting": "[3]", "result": "0.0578 % of ANNNNAAN 8-mers"}, {"measurement": "binding signal", "setting": "[4]", "result": "0.052 % of ANNNNAAN 8-mers"}]}
{"sequence": "AAAAGAAA", "values": [{"measurement": "binding signal", "setting": "[1]", "result": "0.106 % of ANNNNAAN 8-mers"}, {"measurement": "binding signal", "setting": "[2]", "result": "0.084 % of ANNNNAAN 8-mers"}, {"measurement": "binding signal", "setting": "[3]", "result": "0.119 % of ANNNNAAN 8-mers"}, {"measurement": "binding signal", "setting": "[4]", "result": "0.0702 % of ANNNNAAN 8-mers"}]}
{"sequence": "AAAGGAAG", "values": [{"measurement": "binding signal", "setting": "[1]", "result": "0.0561 % of ANNNNAAN 8-mers"}, {"measurement": "binding signal", "setting": "[2]", "result": "0.061 % of ANNNNAAN 8-mers"}, {"measurement": "binding signal", "setting": "[3]", "result": "0.0675 % of ANNNNAAN 8-mers"}, {"measurement": "binding signal", "setting": "[4]", "result": "0.0702 % of ANNNNAAN 8-mers"}]}
{"sequence": "ATTAAAAA", "values": [{"measurement": "binding signal", "setting": "[1]", "result": "0.172 % of ANNNNAAN 8-mers"}, {"measurement": "binding signal", "setting": "[2]", "result": "0.219 % of ANNNNAAN 8-mers"}, {"measurement": "binding signal", "setting": "[3]", "result": "0.114 % of ANNNNAAN 8-mers"}, {"measurement": "binding signal", "setting": "[4]", "result": "0.09 % of ANNNNAAN 8-mers"}]}
{"sequence": "ATAGTAAA", "values": [{"measurement": "binding signal", "setting": "[1]", "result": "0.12 % of ANNNNAAN 8-mers"}, {"measurement": "binding signal", "setting": "[2]", "result": "0.115 % of ANNNNAAN 8-mers"}, {"measurement": "binding signal", "setting": "[3]", "result": "0.128 % of ANNNNAAN 8-mers"}, {"measurement": "binding signal", "setting": "[4]", "result": "0.106 % of ANNNNAAN 8-mers"}]}
{"sequence": "AAGCCAAG", "values": [{"measurement": "binding signal", "setting": "[1]", "result": "0.0271 % of ANNNNAAN 8-mers"}, {"measurement": "binding signal", "setting": "[2]", "result": "0.0184 % of ANNNNAAN 8-mers"}, {"measurement": "binding signal", "setting": "[3]", "result": "0.0168 % of ANNNNAAN 8-mers"}, {"measurement": "binding signal", "setting": "[4]", "result": "0.019 % of ANNNNAAN 8-mers"}]}
{"sequence": "ACTGTAAA", "values": [{"measurement": "binding signal", "setting": "[1]", "result": "0.0404 % of ANNNNAAN 8-mers"}, {"measurement": "binding signal", "setting": "[2]", "result": "0.042 % of ANNNNAAN 8-mers"}, {"measurement": "binding signal", "setting": "[3]", "result": "0.0406 % of ANNNNAAN 8-mers"}, {"measurement": "binding signal", "setting": "[4]", "result": "0.0388 % of ANNNNAAN 8-mers"}]}
{"sequence": "AAGGCAAG", "values": [{"measurement": "binding signal", "setting": "[1]", "result": "0.0328 % of ANNNNAAN 8-mers"}, {"measurement": "binding signal", "setting": "[2]", "result": "0.038 % of ANNNNAAN 8-mers"}, {"measurement": "binding signal", "setting": "[3]", "result": "0.0328 % of ANNNNAAN 8-mers"}, {"measurement": "binding signal", "setting": "[4]", "result": "0.0256 % of ANNNNAAN 8-mers"}]}
